From PubChem BioAssay
The entries come from a sample that favours hits as a whole.
Pf Dd2 growth: qHTS Primary assay for Inhibitors of Plasmodium falciparum Dd2 growth in vitro; Potency, µM (highest dose often 28.9 µM), for inactives: at the top dose activity, negative = inhibition, usual class: inhibitors; 4.3% of 120,000 active; P. falciparum Dd2 growth, SYBR Green, 72 h; active means well fitted inhibition curve with a large enough effect;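 further: plate controls were DMSO vehicle for no effect and reference drug for full effect; nearly all actives have a fitted effect of over 65% in size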
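Infected erythrocytes (Dd2, 0.3% parasitemia, 2.5% hematocrit final) are added to compound in RPMI-1640/Albumax II medium, grown 72 h at 37C in low oxygen, then lysed with saponin/Triton-X containing SYBR Green and read by fluorescence.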
An asterisk follows results filed as active; i = inactive; ! = a repeat was not active; [ ] = dose if it differs, or a comment. Potency means the concentration at half of the fitted maximal effect.

SMILES	Pf Dd2 growth
CCc1ccccc1N1CC(c2nc3ccccc3n2CCCCOc2ccccc2OC)CC1=O (stereo not given)	-10.7%
CCCCN(Cc1ccc(S(=O)(=O)NC)cc1)Cc1ccco1	-8.9%
CC(C)(C)CC(=O)Nc1nc2c(s1)C[C@@H]1[C@](C)(CO)[C@H](O)CC[C@@]1(C)[C@@H]2CC(=O)Nc1ccccc1	11.2µM*
CN(C)c1ccc(-c2noc([C@@H]3CCCN3Cc3ccc(CO)o3)n2)cn1	7.94µM*
Cn1c(Cn2cccn2)nnc1C1CC(NC(=O)c2cc(C#N)c[nH]2)C1 (stereo not given)	1.9%
COc1ccc(C(CNC(=O)Cc2ccc(Cl)cc2)N2CCOCC2)cc1 (stereo not given)	i
CC(C)(C)c1nc(C(=O)NCCc2ccc(Cl)cc2)n2ccncc12	2.24µM*
CNC(=O)[C@@H](c1ccc(OC)cc1)N1CCC[C@H]1C(=O)NC1CCCC1	28.8%[44.1 µM]
COCc1cc(C[C@@H]2C[C@H](NC3CCN(C(C)=O)CC3)C2(C)C)no1	-15.6%[44.1 µM]
Cc1cnc(CCNC(=O)COc2ccccc2)n1C1CCC1	3.16µM*
OCC1(CCCc2ccccc2)CCN(Cc2ccc(-n3cccn3)cc2)CC1	4.47µM*
Cc1noc(C)c1-c1cc(-c2ccc(CO)cc2)cn2cncc12	-22.7%[44.1 µM]
CCOc1cc(C(=O)Nc2ccc3nc(Nc4cccc(Cl)c4)cc(C)c3c2)cc(OCC)c1OCC	2µM*
COc1ccc(CNC(=O)C(=O)Nc2cc(Cl)ccc2OC)cc1	i
CCCc1noc(-c2cccn3c(CNC(=O)Cc4ccccc4Cl)nnc23)n1	i
COc1ccc(-c2csc3ncnc(Nc4cc(OC)cc(OC)c4)c23)cc1	i
c1ccc(CN2CC(Oc3ccc4c(c3)OCO4)C2)cc1	-12.0%[44.1 µM]
CC(C)CCN(C1CCOCC1)C1CCN(C(=O)c2ccncc2)CC1	-14.8%
Cc1ccc(NC(=O)/C(C#N)=C\c2ccc(Cl)cc2Cl)cc1C	8.3%
Cc1cc(C(F)(F)F)nn1CC(=O)NCC(=O)N1CCCCCCNC(=O)CC1c1ccccc1 (stereo not given)	-25.7%
CCN1c2cc(C(=O)Nc3cccc(OC)c3)ccc2C(=O)N2CCCCCC21 (stereo not given)	i
Cc1ccc2c(C(=O)Nc3ccc(Cl)nc3)cnn2c1	-13.8%[44.1 µM]
Cn1cnc(C(=O)N2[C@@H]3CC[C@H]2CC(NC(=O)c2ccncc2)C3)c1 (stereo not given in full)	22.4%
O=C(c1cn2ccsc2n1)N1CC[C@@H](c2ccc3c(c2)OCO3)[C@H](O)C1	-13.5%
CC(=O)N1CCN(c2cncc(C(=O)N3CCOCC3)n2)CC(O)C1 (stereo not given)	-3.8%
SMILES	Pf Dd2 growth
COC(=O)[C@@H]1Cc2c([nH]c3ccccc23)[C@H]2C[C@@H](NC3CC3)C[C@@H](c3ccc(F)cc3)N21	4.47µM*
Cc1ccccc1-c1nccc2c(=O)cc(N3CCOCC3)oc12	-20.1%[44.1 µM]
COc1ccc(NC(=O)CN2CCN(CC(=O)Nc3ccccc3F)CC2)c(OC)c1	-1.0%
CCOC(=O)c1[nH]c(=O)[nH]c1C1CC(=O)Nc2c1cnn2C(CC)CC (stereo not given)	0.4%
Cc1[nH]ncc1C(=O)N1CCOC(Cc2ccc(F)cc2)C1 (stereo not given)	-5.6%
O=C1CN(C(=O)C2CNCC23CCOCC3)CCN1 (stereo not given)	18.8%
NC(=O)CN1C(=O)[C@@H]2CN(C(=O)c3ccccc3)CCN2C1=O	6.8%[44.1 µM]
COCC(=O)NCC(=O)N1CCCCCNC(=O)CC1c1ccccc1 (stereo not given)	13.9%
O=S(=O)(Nc1nc2n(n1)C(c1ccc(F)cc1)C=C(c1ccc(Cl)cc1)N2)c1ccccc1 (stereo not given)	11.3%
O=C(C1CC1)N1CCC(OCCOc2cccnc2)CC1	52.7%
Cc1ccc(Nc2nc(C(N)=O)c(NC(=O)c3ccccc3Br)s2)cc1	10µM*
Cc1ccc(S(=O)(=O)NC[C@H]2OC[C@@H](NCc3cccc(C#N)c3)[C@@H]2O)cc1	-20.2%[44.1 µM]
Cn1ccc2ccc(C(=O)N3CCN(CCOc4ccccc4)CC3)cc21	-1.6%
CC(C)CN1C(=O)c2cccn2CC1C(=O)NCC1CCN(Cc2ccc(F)cc2)CC1 (stereo not given)	-6.8%
COCCN(CCOC)CC[C@@H]1CC[C@H](O)[C@@H](C(=O)N2CCOCC2)O1	3.6%[44.1 µM]
Cn1cnnc1CC1CCN(C(=O)c2ccccc2F)CC1	-23.0%
CCOc1ccc(NC(=O)Cn2cc(C(=O)C3CC3)c3ccccc32)cc1	4.6%
Cc1ccccc1-c1cnc2[nH]cc(CC(=O)NC(C)C)c2c1	-4.5%[44.1 µM]
COc1ccccc1NC(=O)C1=C(C)Nc2nc(SCC(=O)c3ccc(C)cc3)nn2C1c1ccc(F)cc1 (stereo not given)	22.4%
COCC(=O)NC[C@H]1CCN(S(C)(=O)=O)C[C@H]1N(C)C	12.4%
CC(C)Cc1cnc(C2CCCN(C(=O)OC(C)(C)C)C2)[nH]1 (stereo not given)	7.08µM*
COc1cc(OC(F)(F)F)ccc1C(=O)N1CCC(c2nnc3n2C(C(=O)O)CC3)CC1 (stereo not given)	6.9%
CCOc1cccc2cc(-c3nnc(Nc4ccc(F)c(Cl)c4)s3)c(=O)oc12	21.0%
CCc1ccc(-c2nn(CC(=O)Nc3ccccc3)c3c2cnc2ccc(F)cc23)cc1	10.4%
COC(=O)[C@H](Cc1ccc(OC)cc1)NC(=O)[C@@H]1CN(S(C)(=O)=O)CCN1S(=O)(=O)c1ccccc1	20.5%
SMILES	Pf Dd2 growth
COC(=O)c1ccc(OCC2c3cc(OC)c(OC)cc3CCN2C(=O)Cc2ccc(OC)c(OC)c2)cc1 (stereo not given)	11.2µM*
Cc1noc(C)c1CC(=O)N1Cc2ccccc2OC2(CCN(C(=O)NC(C)C)CC2)C1	-9.1%
Cc1ccc(Cn2c(CN3CCCC(O)(CO)C3)nc3ccccc32)cc1 (stereo not given)	-10.6%
COc1ccccc1NC(=O)c1cc2ccc3cccnc3c2[nH]1	i
O=C(COc1ccc(Cl)cc1)N1CCC(Oc2ncccc2C(=O)N2CCCCC2)C1 (stereo not given)	-5.2%
O=C1N(c2ccccc2)C[C@H]2CN(Cc3ccnc4ccccc34)CCN12	i
CN1CCC(CN2CCC3(CC2)COCCN3C(=O)c2ccccc2)CC1	i
O=C(CC[C@H]1NC(=O)c2ccccc2NC1=O)NCCc1ccccn1	-13.7%
CNC(=O)[C@@H]1CN(C(=O)c2cc(Cl)ccc2F)C[C@H]1COC	1.1%
COc1ccc(CN2CCc3nc(C(=O)Nc4ccc(Cl)cc4)oc3CC2)cn1	2.51µM*
CN1C(=O)CO[C@H]2CN(Cc3c[nH]c4ccccc34)C[C@H]21	i
COc1ccc(OCC(=O)Nc2ccc(-c3nc4cc(Cl)ccc4o3)cc2)cc1	4.5%
COc1ccccc1C(=O)N1CCC(OC2CCN(S(C)(=O)=O)CC2)CC1	44.3%
COc1ccc(CC(=O)N2CCc3cc(OC)c(OC)cc3C2COc2cc(C)cc(C)c2)cc1OC (stereo not given)	3.98µM*
Brc1ccc(-c2ccc(CNCCSc3nnnn3-c3ccccc3)o2)cc1	-14.8%
COC1CN(c2ccc(C)cc2)C12CCN(C(=O)CC(C)C)CC2 (stereo not given)	i
CCCNC(=O)NCC(=O)N1CCCCCNC(=O)CC1c1ccccc1 (stereo not given)	-1.3%
N#Cc1nc(/C=C/c2ccc(F)cc2)oc1N1CCN(c2ccccc2)CC1	60.0%
Cc1cc(C)cc(-c2ccc(CN3CCCC(c4nc5ccc(F)cc5c(=O)[nH]4)C3)cc2)c1 (stereo not given)	10µM*!
COc1ccc(-c2nc(-c3c(C)noc3C)cc3c2cc(-c2ccccc2)n3C)cn1	-26.5%[44.1 µM]
CCOc1ccccc1CN1CCCCCCNC(=O)[C@@H]2CCC[C@@H]21	2.82µM*
COCCN1CCC(CN(C)C(=O)C(N)c2c(C)n[nH]c2C)CC1 (stereo not given)	-6.9%
Cc1ccc(CNC(=O)N2CCC(N3C(=O)C4(CCCCC4)C3c3ccncc3)CC2)cc1 (stereo not given)	11.2µM*
